This excerpt belongs to a sample that is enriched for hits.
PD-1 reversal – reversal of PD-1 mediated T-cell inhibition; primary human CD4 T cells, PD-L1 beads, CellTiter-Glo 96 h; activation, % (test concentration not listed); 29,000 tested, under 10 active; AID 2316; call rule not given here
STK33 inh – inhibitors of human STK33 kinase; Q9BYT3; ADP-Glo luminescence, MBP substrate; inhibition, % at 12.5 µM; 0.44% of 27,000 active; AID 2322; in the data active = inhibition above about 20%
Target sequence (Q9BYT3 whole entry, looked up): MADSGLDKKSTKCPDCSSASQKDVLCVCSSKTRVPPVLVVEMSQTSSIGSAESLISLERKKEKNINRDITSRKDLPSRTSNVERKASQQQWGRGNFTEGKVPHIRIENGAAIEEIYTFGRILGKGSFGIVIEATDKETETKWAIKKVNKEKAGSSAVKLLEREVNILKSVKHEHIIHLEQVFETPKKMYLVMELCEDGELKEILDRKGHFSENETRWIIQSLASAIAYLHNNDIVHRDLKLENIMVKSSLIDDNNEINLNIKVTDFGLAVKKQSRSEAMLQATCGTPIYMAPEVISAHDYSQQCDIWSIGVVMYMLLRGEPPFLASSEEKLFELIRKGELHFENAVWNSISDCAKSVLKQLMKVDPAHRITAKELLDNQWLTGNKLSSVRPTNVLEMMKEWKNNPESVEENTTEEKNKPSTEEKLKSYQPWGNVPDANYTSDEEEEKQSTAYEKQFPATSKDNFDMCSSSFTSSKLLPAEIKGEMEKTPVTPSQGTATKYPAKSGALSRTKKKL
NOMO-1 viab – STK33 inhibitor candidate reducing NOMO-1 cell viability; NOMO-1 AML viability, CellTiter-Glo luminescence, 72 h; inhibition, % (no concentration beside the values); 7.5% of 37,000 active; AID 2330; in the data active = inhibition above about 80%
Hits are given with their value; . = inactive; ? = inconclusive; / = no result given.

SMILES | PD-1 reversal | STK33 inh | NOMO-1 viab
O=C(O)c1ccc2c3c1cccc3c(=O)n1c3ccccc3nc21 | . | 69.8 | .
Cc1ccc(C23CC4CC(CC(C(=O)NC5=NCCS5)(C4)C2)C3)cc1 | . | / | .
CC/C=C/c1ccc(C)cc1/C=C/CCCC(=O)O | . | . | .
C[C@@H]1CN([C@@H](C)CO)C(=O)Cc2cc(NC(=O)Nc3ccc(C(F)(F)F)cc3)ccc2O[C@@H]1CN(C)Cc1ccc(C(F)(F)F)cc1 | / | . | 124
CCOC(=O)C1CCN(C(=O)Nc2ccc3snnc3c2)CC1 | . | . | 106
C[C@H]1CN([C@@H](C)CO)C(=O)Cc2cc(NC(=O)Nc3ccc(C(F)(F)F)cc3)ccc2O[C@@H]1CN(C)Cc1ccc(-c2ccccc2)cc1 | . | . | 127.0
Cc1noc(C)c1NC(=O)Nc1ccc2c(c1)CC(=O)N([C@H](C)CO)C[C@H](C)[C@H](CN(C)Cc1ccc(C(=O)Nc3ccccc3N)cc1)O2 | . | / | 137
N#Cc1c(C(F)(F)F)cc(-c2cccs2)nc1SCC(=O)Nc1sc2c(c1C#N)CCC2 | . | . | .
O=C(Nc1nc(-c2ccccc2)nc2c1C(=O)CCC2)c1ccccc1 | . | / | .
COc1ccc(-n2nc3ccc(NC(=O)c4ccc(-c5ccccc5)cc4)cc3n2)cc1 | . | / | .
CC(c1ccco1)N(C(=O)c1sc2ccccc2c1Cl)c1ccccn1 (stereo unspecified) | . | / | .
Cc1ccc(S(=O)(=O)Nc2cccc3c2O[C@@H](CN(C)Cc2ccc(Cl)c(Cl)c2)[C@@H](C)CN([C@H](C)CO)C3=O)cc1 | . | / | 119
CC1CCN(CC(O)COc2c(F)cc(Br)cc2F)CC1 (stereo unspecified) | . | / | .
C[C@@H]1CN([C@@H](C)CO)C(=O)c2cccc(NC(=O)NC3CCCCC3)c2O[C@@H]1CN(C)Cc1ccc(Cl)c(Cl)c1 | . | / | 100.5
C[C@@H]1CN([C@H](C)CO)C(=O)Cc2cc(NC(=O)NC3CCCCC3)ccc2O[C@H]1CN(C)Cc1ccc(C(F)(F)F)cc1 | / | . | 93
CC(C)NC(=O)Nc1ccc2c(c1)C(=O)N([C@H](C)CO)C[C@@H](C)[C@H](CN(C)Cc1ccc(C(=O)Nc3ccccc3N)cc1)O2 | . | / | .
COc1cccc(CN2c3cccc4cccc(c34)S2(=O)=O)c1 | . | / | .
O=C(Nc1ccccc1[N+](=O)[O-])c1cccc(S(=O)(=O)Nc2ccc(F)cc2)c1 | . | . | .
COc1cccc2c1C(=O)c1c(O)c3c(c(O)c1C2=O)C[C@@](O)(C(=O)CO)C[C@@H]3O[C@H]1C[C@H](N)[C@H](O)[C@H](C)O1 | . | . | 99
C[C@H](CO)N1C[C@H](C)[C@@H](CN(C)Cc2ccc(C(=O)Nc3ccccc3N)cc2)Oc2ccc(NS(=O)(=O)c3ccc(F)cc3)cc2C1=O | . | / | .
CCOC(=O)CSc1c(-c2cccs2)[nH]c2ccccc12 | . | / | 139
CC(C)NC(=O)Nc1ccc2c(c1)CC(=O)N([C@H](C)CO)C[C@H](C)[C@H](CN(C)Cc1ccc(C(=O)Nc3ccccc3N)cc1)O2 | . | / | 125.7
N#CCSc1nc2cc(C(=O)NCc3ccccc3)ccc2c(=O)n1CCc1ccccc1 | . | . | ?
COc1ccc(N(CC(=O)Nc2cccc([N+](=O)[O-])c2C)S(C)(=O)=O)cc1Cl | . | . | .
CCc1cccc(C)c1NC(=O)CSc1nnc(-c2ccc(Cl)cc2Cl)n1C | . | . | .
SMILES | PD-1 reversal | STK33 inh | NOMO-1 viab
Cc1ccc(S(=O)(=O)Nc2cccc3c2O[C@H](CN(C)Cc2ccc(Cl)c(Cl)c2)[C@H](C)CN([C@H](C)CO)C3=O)cc1 | . | / | .
C[C@H]1CN([C@@H](C)CO)C(=O)c2cc(NS(=O)(=O)c3ccc(F)cc3)ccc2O[C@H]1CN(C)Cc1ccc2c(c1)OCO2 | . | . | 93
O=C(CSc1nc2ccccc2[nH]1)Nc1ccc(Br)cc1Cl | / | . | .
C[C@@H]1CN([C@@H](C)CO)C(=O)c2cc(NS(=O)(=O)c3ccc(Cl)cc3)ccc2O[C@H]1CN(C)Cc1ccc(Oc2ccccc2)cc1 | . | / | 109
C=C1CC[C@H]2[C@](C)(CCC[C@]2(C)C(=O)OC)[C@H]1CC/C(C)=C/C(=O)O | . | . | .
COc1ccc([C@H]2Oc3cc(O)cc(O)c3C(=O)[C@@H]2O)cc1 | . | . | .
CC(C)NS(=O)(=O)c1ccc(OCC(=O)O)cc1 | . | . | .
CC1(C)Cc2nc(-c3ccccc3)nc(SCC(=O)Nc3ccc(Br)cc3)c2CO1 | . | . | 101
COc1ccc(NC(=O)CN(C)S(=O)(=O)c2ccc(C)cc2)c(OC)c1 | / | . | /
Cc1noc(C)c1NC(=O)Nc1ccc2c(c1)CC(=O)N([C@@H](C)CO)C[C@@H](C)[C@@H](CN(C)Cc1ccc(C(=O)Nc3ccccc3N)cc1)O2 | . | / | .
Cc1coc(C)c1C(=O)CC1(O)C(=O)N(CCc2ccccc2)c2ccccc21 (stereo unspecified) | . | . | .
O=C(CSc1nnc(-c2ccc(Cl)cc2)o1)N1c2ccccc2Sc2ccccc21 | . | . | .
Cc1ccc(N(CC(N)=O)S(=O)(=O)c2ccc(F)cc2)cc1 | . | . | .
C[C@H]1CN([C@@H](C)CO)C(=O)Cc2cc(NS(=O)(=O)c3ccc(Cl)cc3)ccc2O[C@@H]1CN(C)Cc1ccc(Cl)c(Cl)c1 | . | . | 84.1
C[C@H](CO)N1C[C@H](C)[C@@H](CN(C)C(=O)Nc2ccc(C(F)(F)F)cc2)Oc2c(NC(=O)Nc3cccc4ccccc34)cccc2C1=O | . | / | 100
N#Cc1ccccc1NC(=O)CCSc1nc(-c2ccccc2)c2cc(Cl)ccc2n1 | . | . | .
C[C@H]1CN([C@@H](C)CO)C(=O)Cc2cc(NC(=O)Nc3ccc(F)cc3)ccc2O[C@H]1CN(C)Cc1ccc(Cl)c(Cl)c1 | / | / | 126.6
Cc1ccc(C(=O)NC(=O)CSc2nnnn2-c2ccccc2)cc1 | . | . | .
C[N+]1(C/C=C2/COCO2)CCCCC1 | . | / | .
C[C@H]1CN([C@@H](C)CO)C(=O)c2cccc(NC(=O)Nc3ccc(F)cc3)c2O[C@H]1CN(C)C(=O)Nc1cccc2ccccc12 | . | / | .
CCCCN1C(=O)C(O)(CC(=O)c2ccco2)c2ccccc21 (stereo unspecified) | . | . | 119
Cc1cc(OCC(=O)Nc2ccc(O)c(-c3nc4ccccc4s3)c2)ccc1Cl | / | . | .
C[C@@H]1CN([C@@H](C)CO)C(=O)c2cccc(NC(=O)Nc3ccccc3)c2O[C@@H]1CN(C)C(=O)Nc1ccc(C(F)(F)F)cc1 | / | / | .
CCOC(=O)c1nn(-c2ccc(OC)cc2)c(C(=O)OCC)c1NC(=O)C1CCCCC1 | . | . | .
O=C(O)c1cccc(NC(=O)C2(c3ccccc3)CCN(S(=O)(=O)c3ccccc3)CC2)c1 | . | . | .
COc1ccc(NC(=O)c2ccc3c(=O)n(CCc4ccccc4)c(=S)[nH]c3c2)cc1 | . | . | .
CCOC(=O)c1c(NC(=O)Cn2ccc([N+](=O)[O-])n2)sc(C)c1C | . | . | .

Screens: PubChem, Broad Institute
